# The whole screen tested about 53,000 sequences, of which about 3,700 (7%) were called active. The entries come from a sample that favours actives as a whole. A number with no mark means an inactive call.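 The calls were made as follows: active = gene knockdowns whose robust z-score for IL-1 alpha signal is at least 2 or at most -2, so actives lie on both sides; inactive = the rest.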
# Experiment: Components of the Cytosolic LPS Sensing Pathway: Gene Identification via Genome-wide siRNA Screen;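 also: robust z of the log signal after scaling to non-targeting control siRNA wells of the plate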
# Conditions: RAW264.7 macrophages, IL-1a HTRF, actives lie on both sides, screened at 100 nM (by protocol), cells primed 5 h with Pam3CSK4 first
# Summary of the method: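 Using IL-1a HTRF as read-out, the screen measured release from RAW264.7 cells after 48h siRNA knockdown (100 nM), 5 h Pam3CSK4 priming and 24 h cytosolic LipidA. Values were expressed relative to negative-control wells as robust z-scores.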
row,Sequence,z-score
1,GGGAAAAGUAUCCUCUGUUTT against Olfr877,-0.968
2,GGAAGAUGGGCGACUCUAUTT against Pkmyt1,0.176
3,CAGGCUGGUUACUUUGGCUTT against Lhfpl5,-0.246
4,GCUUCUGCUUGUUCGCUAGTT against Usp17ld,2.7 (active)
5,CCUAGGUCAUAUUUCUCCATT against Bgn,0.224
6,GGGUGAAAUCUAUCUCCAUTT against Agfg1,-1.85
7,GCAGCAUGCCUGAAUAUUUTT against Prcp,0.172
8,GGAUGUCUUUUUAAGGUUUTT against Eid1,0.987
9,GCUCAACCCAUUCUUUGAUTT against Cep295nl,0.407
10,GGUAUGUCCUCUGGUCAAUTT against Bpifa1,0.282
11,GCUUGUUCAGGAAAUGAAATT against Tmcc3,-1.15
12,CGAUGGAAGCACUUAUUUATT against Lep,0.984
13,GGAGAAAUUUCUGAGAAGATT against Slc51a,-1.24
14,GCACAAAUGGGAAUACGACTT against Klhl36,-0.94
15,GCUACCUUCAGACAAGCACTT against Prss32,-0.877
16,GGUUAUCGGUUGUACAUAUTT against Chd3,1.03
17,GGAUAAUAGGAACAAUCUGTT against Sval1,0.207
18,CCUCUGUCAGUUGGUUAACTT against Mon2,-2.33 (active)
19,CAGUUUUUGGUCUCUAUCUTT against Olfr113,2.27 (active)
20,GGAACCAACAGAGAAAACUTT against Hr,0.317
21,GCUCAAUUGUUCUUCUUUUTT against Olfr806,-1.13
22,GGAAAAUUGGCCAAAAUAATT against Pdcl,-0.0308

row,Sequence,z-score
1,GUCAUCAUGAACCAAGAGATT against Olfr713,-2.18 (active)
2,GGGUCAAAUCUGACUGCAUTT against Klf10,0.501
3,UUUGAACAGUCACUCCUCGTT against Ipcef1,2.18 (active)
4,GCCGUGUGGUAAUAGUGUCTT against Dhrs13,0.442
5,GGUUAAAGUGUAUUUACAGTT against Fkbp14,0.124
6,GAACCCUCAUGAGGGUUACTT against C1ql1,0.177
7,GCACGUAUGCUCUUUCUCATT against Pigw,-2.52 (active)
8,GCUGGUGUCGGCAAAUCCUTT against Wnk1,-0.62
9,CCAUAUAUGAUAGGAAACUTT against Pon2,-0.288
10,GGUAAUACAACUGAGAACUTT against Zfp2,0.39
11,GGAUGCAGAGACCUAUUUCTT against Cacng5,-0.158
12,GGUAGAAAAGCUUCUGAAATT against Ap1g1,0.349
13,GGAAAAUUGGACCAAUUUCTT against Ric3,-0.339
14,CCUAUGCUUUUUUGUAAGATT against Il13ra2,0.126
15,GGUGGAAUAUUUCAUGGACTT against Csnk2a1,3.43 (active)
16,CCGAAUACGUGAAGACGCATT against Slc25a1,-0.967
17,GGGAAUGGCUAAUGUUUAUTT against Stk38l,2.32 (active)
18,GCUUCGACAUUGUUAGUUATT against Ammecr1,0.322
19,GCAAAUUCACCGGAAAAUGTT against Sorbs3,1.04
20,GGAACUGAUUGAAAACAUCTT against Syce2,2.97 (active)
21,GGAGGAAAUACAUGAUAAATT against Strap,-0.159
22,GGAGAUGAAAAGAGAAAUCTT against Cct6b,2.41 (active)

row,Sequence,z-score
1,GGAAAAGAAAGAUGUGACUTT against Trappc9,-2.55 (active)
2,GGCAGUUUGAGAUUGUGUCTT against Thbs2,-0.00379
3,GGUCAAAUGCACCCGAUUATT against Hoxc10,2.44 (active)
4,GGCCAGUUUAAACCAGUCUTT against Frmd6,0.583
5,GCUGACCUUCAUUCAUAUATT against Vmn1r27,-2.06 (active)
6,GGCAACAUUAGAAGACAGUTT against Tfb1m,-0.591
7,GCAACCUCAUACCAAAGAGTT against Zfyve26,0.211
8,GGCAAACCAGGAAAAGGUCTT against Abhd2,-2.33 (active)
9,GGUUUUGGAAAAAGUGGAUTT against Chp1,-0.867
10,CCAAAGGUGACCACAGAUUTT against Zfp444,1.13
11,GCGAACAACCACGUUUUUCTT against Ddx18,0.388
12,GGAGGUCAGACCAGUUUACTT against Htr3b,2.15 (active)
13,CCAGAAAACCAAACAACAGTT against Olfr1357,0.287
14,CGGUUCUUUUACCAAGAUCTT against Jak3,-0.781
15,GGUUUUAUGCAUUAGCUCCTT against Lipf,0.502
16,CGAACAUUCCUUCCAUAACTT against Kcnd3,0.609
17,GCAGUUGAGACAAUAUGUCTT against Trim31,-1.8
18,GGAUCAAAAGGUGAAUGCUTT against Vmn1r67,-2.54 (active)
19,GGCUACUGGAGCAAGUUUATT against Apoc3,2.48 (active)
20,GGCUCCAUAUGGAAUGCAGTT against Ets2,0.571
21,GCACCGUGUCGUUGACUUGTT against Trim56,0.566
22,GCUCAAACACUUACACACUTT against Alcam,-0.616

row,Sequence,z-score
1,GCCAUUGCUUUAUAAGGUUTT against Olfr901,-1.24
2,GCCUAUACAACCCUAUUGUTT against Kazn,-0.879
3,GGAAGCUCUUAAAAGGUUGTT against Hdhd2,0.226
4,GGCUUGGUGGGACAGAUAUTT against Ccdc51,-1.82
5,GGAAAAGGAAACCCAGAGCTT against Tdg,-2.4 (active)
6,GGUAGAGAACCAGAGGCAUTT against Ninj2,-0.164
7,GGAUAGAGACUGCUGGGUUTT against Zfp579,0.248
8,CCCAGGCUAUUUCAACAAUTT against Arhgef11,-1.24
9,GCAUUGUGAAUAUUCAGAUTT against Cers4,0.623
10,GCAUAAUGGAUGGAAAGUCTT against Tasp1,1.1
11,GCAAGCCCUGGAAGAAUUATT against Nat8,2.26 (active)
12,GGAAGAUGUUAAGAGUUACTT against Slc1a3,-0.865
13,GGCGAAUUGUAUUUGAAAGTT against Lactb,0.686
14,CCACCUGUGCUACCACUUATT against Rexo4,-2.34 (active)
15,GGAGCUGUAUCGCACGAAATT against Ehd2,-0.689
16,GGUUGUGAAACGAUGCCCUTT against Trp63,-0.512
17,GGGAUUCUCCAAAAGGAAGTT against Arhgap6,0.856
18,GGCGUGAUCGCUCUCCAAUTT against Ncoa5,0.834
19,GGAGCGAUUCACAAAUUACTT against Tapt1,3.05 (active)
20,CGGAUCCUACGGAAUUACGTT against Fpgs,0.99
21,GGAAGAAGUCUGAUACAUCTT against Samd5,0.572
22,GCUGCUCCCUCUAAUAAAATT against Cbr1,-0.913

row,Sequence,z-score
1,GGUUCUUGGUUUACAUAAGTT against Slc39a12,-1.23
2,GCAAAUACUCAAGUUCAGATT against Cpt1b,0.382
3,GGUUUGAUGUUAGACAACGTT against Trim34a,0.652
4,CCAAUUGGGCCACACGUAATT against Tial1,1.15
5,GGCAAUUUUCAGAGAAGUUTT against Fosb,-2.08 (active)
6,GGAAUUUCAAAGAGACAAATT against Cyfip1,-0.423
7,GGUGAGAAUGUGCUUCAAUTT against Egr2,-0.0732
8,GGUGUGAAGGAGAAGUUCATT against Atp6v1a,2.01 (active)
9,GCCUUAUCCAUAUCGACUATT against Arrdc1,0.831
10,GCUUGAUUAUUGUGUGUCCTT against Olfr786,-1.53
11,CCGUGCCAAACUUCUUACUTT against 2610528J11Rik,-0.1
12,GGAAAAACUACCAAGAGGATT against Pigp,2.32 (active)
13,GGUAAAAAGUACAAGUGGGTT against Slc17a5,-0.909
14,GGCAAAAAGGGAUGUUACCTT against Map1lc3b,-0.221
15,GGUAUGCACUCACACCAGATT against Mus81,0.73
16,GGAGAAGGACCAUCUAAAGTT against Cmah,0.901
17,GGCCAUUAACCAGUCUAUCTT against Cdhr5,0.977
18,GGAGAAGAAGGGAAAGCAUTT against Tub,-1.4
19,GGUACGGUGUUUUGGAUACTT against Fam174a,0.00664
20,GCUAUUGGAGGAAUGUAUCTT against Rasgrp4,-1.51
